# From PubChem BioAssay
# The source made the active and inactive calls.
# Experiments:
# [1] = E. coli DRC41 culture turbidity changes, primary screen, E. coli filamentation inducer project, strain DRC41, OD650, 48 h (AID 1152);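 note: E. coli MC1000 strain DRC41 lacking acrAB efflux pump and sulA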; details: E. coli DRC41 (acrAB sulA), higher = more signal, called active from +8 up or from −8 down
# [2] = small-molecule binders of probe aLefty1, primary screen, biochemical, small-molecule microarray, 635/667 nm fluorescence (AID 1153); details: higher = more signal;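 note: score merges spot fluorescence with signal-to-noise ratio from the scanned slide images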
# [3] = PSAC antagonists in infected red cells, primary screen, cell-based, P. falciparum Indochina, OD700, 1 h (AID 1154); details: P. falciparum Indochina infected RBC osmotic lysis, higher = more signal, called active from +8 up or from −8 down
# [4] = PSAC antagonists in infected red cells, primary screen, cell-based, P. falciparum Indochina, OD700, 2 h (AID 1155);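 note: lysis reports solute entry through the parasite surface anion channel PSAC; channel blockers reduce lysis of infected cells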; details: P. falciparum Indochina infected erythrocytes, osmotic lysis OD700; higher = more signal, called active from +8 up or from −8 down
# [5] = osmotic lysis modulators in infected erythrocytes, primary screen, PSAC antagonist project, cell-based, P. falciparum Indochina, OD700, 3 h (AID 1156); details: higher = more signal, called active from +8 up or from −8 down
# [6] = PSAC antagonists in infected red cells, primary screen, cell-based, P. falciparum Indochina, OD700, 18 h (AID 1157); details: P. falciparum Indochina infected erythrocytes, osmotic lysis OD700, 18 h; higher = more signal, called active from +8 up or from −8 down
# [7] = modulators of S6 phosphorylation in cells, primary screen, cell-based, A549, cytoblot, luminescence, serum-stimulated (AID 1158); details: A549 phospho-S6 cytoblot, 5 h, higher = more signal;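 note: serum-stimulated A549 lung adenocarcinoma cells; signal is phosphorylated S6 detected by cytoblot immunostaining with HRP secondary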
# [8] = target: NADPH oxidase 2 (Homo sapiens) (UniProt P04839); assay: NOX2-dependent H2O2 signal modulators, primary screen, NOX inhibitor project, cell-based, HEK293-NOX2, PMA-stimulated, Amplex Red fluorescence (AID 1159); details: 45 min, higher = more signal, called active from +8 up or from −8 down; note: test concentration not given here
# [9] = target: NADPH oxidase 4 (Homo sapiens) (UniProt Q9NPH5); assay: NOX4-dependent H2O2 signal modulators, primary screen, NOX inhibitor project, cell-based, HEK293-NOX4, tetracycline-induced, Amplex Red fluorescence (AID 1160); details: 45 min, higher = more signal, called active from +8 up or from −8 down
# [10] = target: NADPH oxidase 5 (Homo sapiens) (UniProt Q96PH1); assay: NOX5-dependent H2O2 signal modulators, primary screen, NOX inhibitor project, cell-based, HEK293-NOX5, Amplex Red fluorescence (AID 1161); details: HEK293-NOX5, ionomycin, 45 min, higher = more signal
# [11] = A549 cell viability effects, profiling panel, calcein-AM fluorescence, 48 h, basal (AID 1162); details: higher = more signal; note: test concentration not given here
# [12] = adipocyte viability effects, profiling panel, cell-based, 3T3-L1 adipocytes, calcein-AM fluorescence, 48 h, basal (AID 1163); details: 3T3-L1 adipocytes viability, higher = more signal; note: test concentration not given here
# [13] = HepG2 cell viability effects, profiling panel, calcein-AM fluorescence, 48 h, basal (AID 1164); details: higher = more signal; note: test concentration not given here
# [14] = MM1S cell viability effects, profiling panel, calcein-AM fluorescence, 48 h, basal (AID 1165); details: higher = more signal;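 note: viability of MM1S multiple myeloma cells under basal unstimulated conditions; test concentration not given here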
# [15] = basal RPMI8226 viability, no added stimulus, profiling panel, cell-based, calcein-AM fluorescence, 48 h, PK04 Diversity Set (AID 1166); details: RPMI8226 myeloma viability, higher = more signal;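 note: cells grown under basal conditions without added stimulus; test concentration not given here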
# [16] = basal HepG2 mitochondrial membrane potential changes, profiling panel, cell-based, JC-1 fluorescence, 24 h, 100 nL compound (AID 1167); details: higher = more signal; note: test concentration not given here
# [17] = basal 3T3-L1 adipocyte mitochondrial potential changes, profiling panel, cell-based, JC-1 fluorescence, 3T3-L1 adipocytes, 24 h, 100 nL compound (AID 1168); details: JC-1 mitochondrial fluorescence, higher = more signal, called active from +8 up or from −8 down; note: test concentration not given here
# [18] = basal RPMI8226 mitochondrial membrane potential changes, profiling panel, cell-based, JC-1 fluorescence, 24 h, 100 nL compound (AID 1169); details: RPMI8226 myeloma, JC-1 mitochondrial potential fluorescence, higher = more signal; note: test concentration not given here
# [19] = basal MM1S mitochondrial membrane potential changes, profiling panel, cell-based, JC-1 fluorescence, 24 h, 100 nL compound (AID 1170); details: higher = more signal; note: test concentration not given here
# [20] = A549 lung cancer cell viability effects, profiling panel, resazurin fluorescence, 24 h, PK04 Diversity Set (AID 1171); details: higher = more signal, called active from +8 up or from −8 down; note: test concentration not given here
# Chain of NADPH oxidase 5 (Homo sapiens) (Q96PH1 whole entry, looked up): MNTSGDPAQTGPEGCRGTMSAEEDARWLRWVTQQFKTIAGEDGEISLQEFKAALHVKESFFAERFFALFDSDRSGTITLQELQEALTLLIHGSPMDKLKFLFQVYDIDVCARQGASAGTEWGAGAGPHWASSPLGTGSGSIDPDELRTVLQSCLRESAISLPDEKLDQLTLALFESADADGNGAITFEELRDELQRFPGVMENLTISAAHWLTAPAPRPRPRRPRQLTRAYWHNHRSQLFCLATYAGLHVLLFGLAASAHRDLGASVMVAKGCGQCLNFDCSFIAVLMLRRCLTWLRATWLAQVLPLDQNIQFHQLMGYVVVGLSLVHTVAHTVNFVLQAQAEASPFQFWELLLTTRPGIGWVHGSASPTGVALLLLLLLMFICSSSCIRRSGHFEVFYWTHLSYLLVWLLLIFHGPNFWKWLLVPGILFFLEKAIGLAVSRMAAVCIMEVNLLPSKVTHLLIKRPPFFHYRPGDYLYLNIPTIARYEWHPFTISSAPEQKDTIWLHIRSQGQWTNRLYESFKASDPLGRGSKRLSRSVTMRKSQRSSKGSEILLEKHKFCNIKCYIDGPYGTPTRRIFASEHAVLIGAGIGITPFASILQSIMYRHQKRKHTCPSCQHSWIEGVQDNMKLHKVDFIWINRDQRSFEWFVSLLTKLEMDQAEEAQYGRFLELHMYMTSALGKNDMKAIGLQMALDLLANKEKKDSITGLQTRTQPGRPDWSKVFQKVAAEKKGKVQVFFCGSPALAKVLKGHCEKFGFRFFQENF
# Chain of NADPH oxidase 4 (Homo sapiens) (Q9NPH5 whole entry, looked up): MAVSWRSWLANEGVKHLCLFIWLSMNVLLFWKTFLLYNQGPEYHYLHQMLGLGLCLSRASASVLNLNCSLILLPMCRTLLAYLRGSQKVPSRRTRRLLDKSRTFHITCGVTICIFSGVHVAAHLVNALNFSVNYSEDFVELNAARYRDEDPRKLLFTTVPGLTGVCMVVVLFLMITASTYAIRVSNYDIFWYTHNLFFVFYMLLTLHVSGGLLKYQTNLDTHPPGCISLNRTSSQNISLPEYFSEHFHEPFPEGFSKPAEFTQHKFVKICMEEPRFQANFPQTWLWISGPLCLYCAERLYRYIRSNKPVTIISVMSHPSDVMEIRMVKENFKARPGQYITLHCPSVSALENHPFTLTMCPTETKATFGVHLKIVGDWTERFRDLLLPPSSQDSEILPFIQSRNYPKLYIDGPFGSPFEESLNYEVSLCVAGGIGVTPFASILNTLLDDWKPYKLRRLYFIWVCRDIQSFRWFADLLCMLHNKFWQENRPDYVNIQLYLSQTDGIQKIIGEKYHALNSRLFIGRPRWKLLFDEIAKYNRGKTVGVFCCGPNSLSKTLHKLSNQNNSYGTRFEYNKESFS
# Chain of NADPH oxidase 2 (Homo sapiens) (P04839 whole entry, looked up): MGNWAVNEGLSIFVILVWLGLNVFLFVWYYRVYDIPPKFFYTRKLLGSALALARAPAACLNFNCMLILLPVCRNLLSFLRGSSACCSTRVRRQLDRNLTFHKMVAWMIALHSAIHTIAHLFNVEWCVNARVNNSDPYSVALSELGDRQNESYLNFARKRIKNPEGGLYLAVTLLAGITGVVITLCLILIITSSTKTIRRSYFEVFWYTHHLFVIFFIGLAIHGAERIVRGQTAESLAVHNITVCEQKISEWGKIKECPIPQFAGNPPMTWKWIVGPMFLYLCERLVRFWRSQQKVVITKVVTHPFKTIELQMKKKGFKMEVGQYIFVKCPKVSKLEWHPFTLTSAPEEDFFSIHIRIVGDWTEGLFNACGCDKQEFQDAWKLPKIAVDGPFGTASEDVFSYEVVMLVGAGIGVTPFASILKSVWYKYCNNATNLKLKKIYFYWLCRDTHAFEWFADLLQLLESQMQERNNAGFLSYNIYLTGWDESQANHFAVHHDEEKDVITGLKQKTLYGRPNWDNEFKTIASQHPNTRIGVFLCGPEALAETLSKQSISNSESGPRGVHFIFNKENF
Compound,z-score [1],composite z-score [2],z-score [3],z-score [4],z-score [5],z-score [6],z-score [7],z-score [8],z-score [9],z-score [10],z-score [11],z-score [12],z-score [13],z-score [14],z-score [15],z-score [16],z-score [17],z-score [18],z-score [19],z-score [20]
O=C1NC(=O)C2C1C=CC(C(O)C1CCCCC1)N2Nc1ccccn1 (stereo not given),-1.72 (inactive),-0.0779,0.188 (inactive),0.567 (inactive),-0.489 (inactive),0.433 (inactive),-0.621,-1.2 (inactive),-3.29 (inactive),-2.69,-1.05,-0.608,-0.484,-0.0776,-0.76,-1.45,-0.894 (inactive),-0.573,-0.9,-0.606 (inactive)
COC(=O)[C@@]1(Cc2ccccc2)[C@H]2c3cc(C(=O)N(C)C)n(CCF)c3C[C@H]2CN1C(=O)c1ccccc1,-0.81 (inactive),0.873,1.54 (inactive),0.322 (inactive),0.484 (inactive),0.544 (inactive),-0.546,0.148 (inactive),-1.73 (inactive),-1.89,-1.23,-0.386,-0.561,0.258,-0.57,0.376,-0.874 (inactive),0.328,-0.294,-0.818 (inactive)
CCCN1C(=O)[C@@]2(c3ccc([N+](=O)[O-])cc3)CC(=O)N(C3CCCCC3)[C@@H]2c2ccc(CO)cc21,-1.45 (inactive),-0.5,-0.0987 (inactive),0.636 (inactive),-0.203 (inactive),0.0577 (inactive),-0.504,-0.955 (inactive),-0.281 (inactive),-0.19,-0.522,-0.952,-0.574,-0.679,-0.173,-1.19,-0.626 (inactive),-0.696,-0.868,-0.291 (inactive)
COCCOC(=O)N1C(=O)[C@@]2(c3cc(C#CC4(O)CCCCCC4)ccc31)[C@H](C(N)=O)[C@H]1C(=O)O[C@H](c3ccccc3)[C@H](c3ccccc3)N1[C@@H]2c1ccc(OCCO)cc1,-0.0172 (inactive),0.0861,3.59 (inactive),1.45 (inactive),0.843 (inactive),1.01 (inactive),0.0826,1.52 (inactive),0.984 (inactive),0.923,-0.502,-0.0582,-1.71,-2.99,-4.26,-1.97,-0.69 (inactive),-1.29,-1.7,-1.54 (inactive)
COC(=O)[C@@]1(Cc2ccc(OC)cc2)[C@@H]2[C@@H](CC(=O)[C@H]2CC(=O)C(=O)N(C)C)CN1C(=O)c1ccccc1,-0.715 (inactive),2.12,2.94 (inactive),1.08 (inactive),0.63 (inactive),1.45 (inactive),0.58,0.337 (inactive),0.898 (inactive),0.427,-1.45,-0.18,-0.923,-2.24,-4.62,1.1,-0.169 (inactive),-0.735,-2.16,-2.28 (inactive)
CC(C)N1C(=O)[C@@]2(Cc3ccccc31)c1ccccc1C(=O)N(Cc1ccccc1)[C@H]2c1ccc(CO)cc1,0.882 (inactive),-0.211,0.117 (inactive),0.945 (inactive),0.146 (inactive),0.328 (inactive),-0.274,-1.11 (inactive),-0.462 (inactive),-0.601,-0.128,0.0609,-0.112,-0.436,-0.617,-0.0756,-0.0814 (inactive),0.122,0.687,0.247 (inactive)
C=CC[C@]12N=C(c3ccc(OCCCO)cc3)O[C@H]1c1ccccc1N(CCC)C2=O,-0.0423 (inactive),1.26,32.8 (active),33.1 (active),2.98 (inactive),4.84 (inactive),0.204,-2.03 (inactive),0.00147 (inactive),-1.71,-1.36,0.538,-0.454,-2.03,-3.07,0.788,1.85 (inactive),-1.07,-0.207,0.266 (inactive)
CC(CO)N1C(=O)[C@@H]2[C@H]3C(=O)OCC=C[C@H]3OC23C=CCN(c2ccc4ccccc4c2)C(=O)[C@@H]13 (stereo not given in full),-0.855 (inactive),0.0927,0.201 (inactive),0.0537 (inactive),0.162 (inactive),-0.0627 (inactive),-0.409,0.405 (inactive),0.512 (inactive),1.79,0.0456,0.0291,-0.432,-0.496,-0.149,-0.626,-0.654 (inactive),0.109,0.563,0.873 (inactive)
CCOC(=O)C[C@H]1[C@H](OC(=O)c2cc3ccccc3oc2=O)[C@@H](NC(=O)Cc2ccc(OC)cc2)c2cc(OCCCO)ccc2N1C(=O)Cc1ccc(OC)cc1,0.983 (inactive),1.28,6.34 (inactive),-1.26 (inactive),-0.456 (inactive),-2.42 (inactive),1.32,1.38 (inactive),1.52 (inactive),0.991,1.16,1.68,0.37,0.789,0.148,0.164,-0.3 (inactive),0.301,-0.985,0.551 (inactive)
O=C1O[C@H](c2ccccc2)[C@H](c2ccccc2)N2[C@H]1[C@@H](C(=O)N1CCCCCCC1)[C@]1(C(=O)Nc3ccc(C#CCCO)cc31)[C@H]2c1ccc(O)cc1,1.48 (inactive),3.06,1.01 (inactive),-0.0898 (inactive),0.0261 (inactive),0.295 (inactive),0.0374,1.28 (inactive),0.892 (inactive),1.38,1.53,0.0496,1.22,-0.149,0.0392,0.638,0.547 (inactive),-0.146,-0.979,0.798 (inactive)
COCCOC(=O)N1C(=O)[C@@]2(c3cc(C#CCNC(N)=O)ccc31)[C@H](C(=O)N1CCN(c3ncccn3)CC1)[C@H]1C(=O)O[C@H](c3ccccc3)[C@H](c3ccccc3)N1[C@@H]2c1ccc(O)cc1,0.03 (inactive),-0.514,1.35 (inactive),-0.136 (inactive),0.889 (inactive),0.539 (inactive),-0.285,0.806 (inactive),0.432 (inactive),0.31,0.722,-0.118,0.568,0.445,1.17,0.866,-0.709 (inactive),-0.0604,-0.564,-0.824 (inactive)
[N-]=[N+]=NCc1ccccc1C[C@@]1(C(=O)NCCN2CCOCC2)N=C(c2ccc(OCCCO)cc2)O[C@@H]1c1ccccc1,-1.58 (inactive),0.546,25.3 (active),11.7 (active),1.44 (inactive),1.65 (inactive),-0.28,-1.48 (inactive),0.731 (inactive),1.27,0.0171,-0.221,-1.04,-2.72,-1.99,-0.3,0.556 (inactive),-1.18,-0.956,-0.112 (inactive)
O=C/C=C/c1ccc(-c2ccccc2)cc1,1.06 (inactive),-0.0186,2.39 (inactive),-0.681 (inactive),-0.103 (inactive),-2.17 (inactive),1.04,0.388 (inactive),-1.85 (inactive),0.605,0.252,0.919,-1.45,-3.23,-4.15,-0.253,0.965 (inactive),-0.853,-3.05,-0.539 (inactive)
Cc1ccc(S[C@]2(C(=O)NC(C)C)CC(=O)N(Cc3ccccc3)[C@@H]2c2ccc(CO)cc2I)cc1,0.214 (inactive),0.164,5.59 (inactive),0.654 (inactive),0.59 (inactive),0.231 (inactive),-0.35,0.671 (inactive),-0.818 (inactive),1.76,0.15,0.547,1,-2.02,-1.69,0.744,0.98 (inactive),-0.25,-1.23,-1.13 (inactive)
C=C(C(=O)CC[C@@H](OC(=O)c1ccccc1-c1ccccc1C(=O)O)c1ccc(CO)o1)C(C)C,-0.796 (inactive),0.0945,0.897 (inactive),0.192 (inactive),0.365 (inactive),0.0861 (inactive),-0.535,1 (inactive),-0.593 (inactive),-0.213,-0.656,0.231,0.473,-1.33,-0.951,-1.54,-0.747 (inactive),-0.479,-0.0298,-0.359 (inactive)
O=C1NC(=O)C2C1C=CC(C(O)C(c1ccccc1)c1ccccc1)N2Nc1ccccn1 (stereo not given),-0.332 (inactive),0.228,0.186 (inactive),0.829 (inactive),0.156 (inactive),0.853 (inactive),-0.681,0.738 (inactive),-2.13 (inactive),-1.47,0.795,-0.46,0.605,0.332,0.077,0.176,-0.219 (inactive),0.432,0.525,-0.0343 (inactive)
CC(C)[Si](C#Cc1ccccc1)(O[C@H](c1ccccc1)c1cn(Cc2ccccc2)nn1)C(C)C,1.57 (inactive),-0.275,1.66 (inactive),1.53 (inactive),-1.39 (inactive),0.554 (inactive),0.0866,0.789 (inactive),-1.18 (inactive),-2.98,-1.6,-0.433,-2.13,-1.8,-2.46,-1.19,0.24 (inactive),-0.425,-0.0328,-0.486 (inactive)
Cc1ccc(S[C@]2(C(=O)NCc3ccccc3)CC(=O)N(Cc3ccccc3Cl)[C@@H]2c2ccc(CO)cc2)cc1,-0.71 (inactive),-0.0536,3.22 (inactive),0.328 (inactive),2.98 (inactive),0.254 (inactive),-0.121,-0.703 (inactive),-0.666 (inactive),-0.778,-0.643,0.9,0.191,0.0218,-1.25,0.0273,-0.537 (inactive),-0.517,0.666,0.0338 (inactive)
